# Calls of active or inactive are those of the source. The calls were made as follows: active = hit-call score of the fitted dose curve at least 0.9, where 1 is the maximum; inactive = score below 0.9.
# Assay: ATG_GRE_CIS: Attagene CIS-FACTORIAL HepG2 Assay for human Glucocorticoid Response Elements (GRE) (AID 2282947)
# Details: HepG2 GRE cis-reporter, Attagene multiplex mRNA; actives raise or lower the signal
# Description: ATG_CIS is a cell-based, multiplexed-readout assay that uses HepG2, a human liver cell line, with measurements taken at 24 hours after chemical dosing in a 24-well plate.ATG_GRE_CIS is one of 52 assay component(s) measured or calculated from the ATG_CIS assay. It is designed to make measurements of mRNA induction, a form of inducible reporter, as detected with fluorescence intensity signals by Reverse transcription polymerase chain reaction (RT-PCR) and Capillary electrophoresis technology.Data from the assay component ATG_GRE_CIS was analyzed into 1 assay endpoint. This assay endpoint, ATG_GRE_CIS, was analyzed with bidirectional fitting relative to DMSO as the negative control and baseline of activity. Using a type of inducible reporter, measures of mRNA for gain or loss-of-signal activity can be used to understand the reporter gene at the transcription factor-level as they relate to the gene NR3C1. Furthermore, this assay endpoint can be referred to as a primary readout, because this assay has produced multiple assay endpoints where this one serves a reporter gene function. To generalize the intended target to other relatable targets, this assay endpoint is annotated to the nuclear receptor intended target family, where the subfamily is steroidal.
# Human liver HepG2 cells are transiently transfected with multiple reporter transcription units (MRTUs) in 6-well plates using FuGene 6 reagent (Roche; 3 ml FuGene/1 mg DNA). The MRTU constructs are regulated by a cis-regulating element (promoter). […] A major difference between the CIS and TRANS system is that in CIS activities of endogenous TFs are measured, whereas the TRANS assay evaluates changes in activities of exogenous, chimeric NR-Gal4 proteins. […] At the end of 24 hour incubation, total RNA was isolated using TriZol reagent (Invitrogen). The isolated RNA is then reverse-transcribed using oligo(dT) primer and Mo-MLV reverse transcriptase (Invitrogen) with DNAse I (Ambion) treatment for 30 min. The one-tenth of the produced cDNA was amplified by PCR using Taq DNA polymerase (Invitrogen) and two reporter sequence-specific primers. The PCR products were fluorescently labeled by primer extension with 6-arboxyfluorescein (6-FAM) 5'-labeled reporter sequence-specific primer (2 min at 95 C, 20 s at 68 C and 10 min at 72 C) and these products were digested with 5U of HpaI (New England Biolabs) for 2h at 37 C. The fragments were purified using Qiaquick PCR columns (Qiagen), analyzed on an ABI 3130xL genetic analyzer (Applied Biosystems) with peak positions identified by using a set of X-rhodamine (ROX)-labeled MapMarker1000 molecular weight standards (BioVentures). The raw capillary electrophoresis data was processed using Attagraph software (Attagene).
row,Compound,outcome
1,COC(F)(F)C(F)(C(F)(F)F)C(F)(F)F,inactive
2,CCCCCCCCCCCCCCCC[N+](C)(C)CC,inactive
3,Cc1ccccc1C,inactive
4,O=C1CC2CC1C1CCCC21 (stereo not given),inactive
5,CN1C(=O)N(C)C(O)C1O (stereo not given),inactive
6,OC1CCCCCCCCCCC1,inactive
7,C#CC1(O)CC[C@H]2[C@@H]3CCC4=CCCC[C@@H]4[C@H]3CC[C@@]21C (stereo not given in full),inactive
8,CCCCCCOC(=O)C(C)CC (stereo not given),inactive
9,COC(=O)c1ccc2cc(C(=O)OC)ccc2c1,inactive
10,CN(C)c1ccc(N=Nc2ccccc2C(=O)O)cc1,inactive
11,CC1(C)S[C@@H]2[C@H](NC(=O)COc3ccccc3)C(=O)N2[C@H]1C(=O)O,inactive
12,NC(=O)N=NC(N)=O,inactive
13,O=P(O)(O)Oc1ccccc1,inactive
14,OC1OCCOC1O (stereo not given),inactive
15,CC(=O)CC(N)=O,inactive
16,Cc1cc(C)c(C(=O)O)c(C)c1,inactive
17,FC(F)=C(F)OC(F)(F)C(F)(F)C(F)(F)F,inactive
18,O=C1CCCC1,inactive
19,CCOC(=O)NNc1nncc2ccccc12,inactive
20,CCC(CC)C(=O)O,inactive

row,Compound,outcome
1,C=CC(C)(CCC=C(C)C)OC(=O)CC(C)C (stereo not given),inactive
2,CC(C)=CCC/C(C)=C\C#N,inactive
3,CC(=O)Nc1ccc2c(c1)Cc1cc(NC(C)=O)ccc1-2,inactive
4,CC(C)(C)c1ccc(N)cc1,inactive
5,O=[N+]([O-])c1ccc(CO)cc1,inactive
6,CCc1c(C(=O)O)c(=O)cnn1-c1ccc(Cl)cc1,inactive
7,C=C[Si](OC(C)=O)(OC(C)=O)OC(C)=O,inactive
8,CCC(=O)Oc1ccc(/C(CC)=C(\CC)c2ccc(OC(=O)CC)cc2)cc1,inactive
9,OCCc1ccncc1,inactive
10,CCCCC(CC)COC(=O)c1ccccc1O (stereo not given),inactive
11,C[Si](C)O[Si](C)(C)O[Si](C)(C)O[Si](C)C,inactive
12,Cc1ccc(OC(=O)CC(C)C)cc1,inactive
13,CCc1nccnc1C,inactive
14,CN(C)CCCN(C)C,inactive
15,CNC(=S)NN,inactive
16,Nc1ccc(Cl)cc1Cl,inactive
17,CC(=O)Oc1ccc(C)cc1,inactive
18,O=C(Oc1ccccc1)c1ccc2ccccc2c1O,inactive
19,O=C(Nc1cccc(C(F)(F)F)c1)c1cc(Br)cc(Br)c1O,inactive
20,CCCCNc1ccc(NCCCC)c2c1C(=O)c1ccccc1C2=O,inactive

# From PubChem BioAssay (EPA / NIEHS)
